Shown are actives, neighbours in structure and some others; about 10% of the full set was active somewhere.
JMJD2A Tudor: qHTS Assay for Inhibitors of JMJD2A-Tudor Domain; Lysine-specific demethylase 4A (Homo sapiens), O75164; AlphaScreen JMJD2A-Tudor / H3K4me3 peptide binding; Potency, µM (titrated, usually from 114 µM), actives largely listed as inhibitors; 390,000 tested, 4.4% active; AID 504339, 2011; note: nearly all actives have a fitted effect of over 50% in size
BAZ2B inh: qHTS Assay for Inhibitors of BAZ2B. 360,000 tested, 4.4% active. Bromodomain adjacent to zinc finger domain protein 2B (Homo sapiens), Q9UIF8. Potency, µM (top dose mostly 114 µM), most hits filed as inhibitors. AlphaScreen BAZ2B-H3K14Ac peptide displacement; note: nearly all actives have a fitted effect of over 60% in size
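Multi-concentration screen (max 110 uM) measuring displacement of acetylated histone H3 peptide from BAZ2B by AlphaScreen, using 50 nM protein, 50 nM peptide and 10 ug/mL streptavidin donor plus Ni-chelate acceptor beads.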
Six1-Eya2 blk: qHTS Assay for Inhibitors of the Six1/Eya2 Interaction. Homeobox protein SIX1 (Homo sapiens) + Protein phosphatase EYA2 (Homo sapiens), …. AlphaScreen GST-Six1/His-Eya2 binding, biochemical; active compounds read low. activity change, % (no concentration beside the values). 360,000 tested, 0.56% active; in the data active = activity change below about -65%; inconclusive = mostly about -30% to -63%
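AlphaScreen with GST-Six1 and His-Eya2 (5X mix: 250 nM and 500 nM), glutathione donor and nickel acceptor beads; buffer 50 mM Tris pH 8.0, 300 mM NaCl, 1 mM TCEP; 1 h at 37 C in the dark.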
G9a block: qHTS Assay for Inhibitors of Histone Lysine Methyltransferase G9a; Histone-lysine N-methyltransferase EHMT2 (Homo sapiens), Q96KQ7; G9a H3K9 monomethylation, AlphaScreen, 2 h; Potency, µM (series often up to 102 µM), usual class: inhibitors; 350,000 tested, 8.8% active; note: nearly all actives have a fitted effect of over 75% in size
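Compounds were preincubated with 20 nM G9a for 15 min, after which biotinylated H3K9 peptide (500 nM) and SAM (20 uM) started a 2 h room-temperature reaction. Monomethylated product was quantified by antibody-based AlphaScreen chemiluminescence.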
CtBP-E1A inh: qHTS Assay for Inhibitors of the CtBP/E1A Interaction. CtBP / adenovirus E1A interaction (AlphaScreen). AlphaScreen GST-E1A/His-CtBP binding, 1536-well; active compounds read low. activity change, % (no concentration beside the values). 340,000 tested, 0.49% active; in the data active = activity change below about -65%; inconclusive = mostly about -30% to -63%
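AlphaScreen with 125 nM GST-E1A and 125 nM His-CtBP (5X stocks) in Tris pH 8.0, 300 mM NaCl, BSA, Tween 20, TCEP. Compounds preincubated 2 h at 37 deg C, then glutathione donor/nickel acceptor beads added for 1 h at 37 deg C in dark.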
HP1b chromo inh: HTS for Inhibitors of HP1-beta Chromodomain Interactions with Methylated Histone Tails; Potency, µM (highest dose often 114 µM), usual class: inhibitors; AID 540317, 2011; Chromobox protein homolog 1 (Homo sapiens), P83916; 390,000 tested, 0.56% active; AlphaScreen HP1-beta / biotin-H3K9me3 peptide binding; note: nearly all actives have a fitted effect of over 70% in size
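HP1-beta protein (50 nM final) preincubated 30 min at room temperature with biotinylated H3(1-18)K9me3 peptide (50 nM) in PBS pH 7.4, 0.01% Tween-20, then compound added for 30 min. AlphaScreen streptavidin donor/nickel chelate acceptor beads (10 ug/mL final), 30 min dark, luminescence read.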
Large screens that a line does not name were inactive. Unless noted, calls come from the whole dose curve; as a rule, active = well fitted inhibition curve with a large enough effect; inconclusive = small, poorly fitted or top-dose-only effect; inactive = no such curve, though single readings can be large or run the other way.

CCOc1ccc(CCNC(=O)COC(=O)/C=C/c2ccco2)cc1OCC	none
COC(=O)C(N)Cc1ccc(O)c(O)c1 (centres undefined)	G9a block inconclusive
CC(C)(C)CC(=O)Nc1nnc(C(F)(F)F)s1	none
Cc1ccc(-c2cc(C(=O)OCC(=O)N(C)C3CCS(=O)(=O)C3)c3ccccc3n2)c(C)c1 (centres undefined)	none
CCSC1=N/C(=C\c2ccc(C)s2)C(=O)S1	G9a block inconclusive
Cc1ccsc1C1C=C(c2cccc(Br)c2)Nc2ncnn21 (centres undefined)	G9a block 10µM
CCCCN(CC)C(=O)C1CCC(CNS(=O)(=O)c2cccc3nsnc23)CC1 (centres undefined)	G9a block inconclusive
O=c1cnc2cncnc2n1Cc1ccc(F)cc1	none (no result: JMJD2A Tudor, BAZ2B inh, Six1-Eya2 blk, CtBP-E1A inh, HP1b chromo inh)
COc1ccc(NC(=O)CN(C)CC(=O)Nc2cccc(F)c2)cc1S(=O)(=O)N1CCCCC1	JMJD2A Tudor 2.82µM, HP1b chromo inh inconclusive (no result: BAZ2B inh, G9a block)
CC(=O)Nc1ccc(C)c(NC(=S)Nc2ccc(F)cc2)c1	none (no result: G9a block, CtBP-E1A inh)
CCCC(C(=O)NNC(=O)c1cc(C)oc1C)c1ccccc1 (centres undefined)	none (no result: BAZ2B inh, G9a block)
COc1cccc(-c2cc(C(=O)NCCCn3ccnc3)c3ccccc3n2)c1	BAZ2B inh inconclusive, G9a block 3.2µM
CCSc1sccc1C1C(C#N)=C(N)N(c2cccnc2)C2=C1C(=O)CC(C)(C)C2 (centres undefined)	G9a block inconclusive
CC1CN(C(=O)N[C@@H](Cc2ccccc2)C(=O)O)CC(C)O1 (some centres undefined)	G9a block 56µM
CCc1nn(CC(=O)N2CCN(c3cccc(C)c3C)CC2)c(=O)c2cc3occc3n12	none (no result: Six1-Eya2 blk, CtBP-E1A inh)
CC1CCN(C(=O)CSc2nnc(Cc3cccn3C)n2CCc2ccccc2)CC1	JMJD2A Tudor inconclusive, G9a block 45µM
Cc1ccc(-c2nc(CS(=O)(=O)CC(=O)N3CCN(c4ccccc4)CC3)c(C)o2)cc1	JMJD2A Tudor inconclusive, BAZ2B inh 56µM (no result: Six1-Eya2 blk, CtBP-E1A inh)
Oc1c(Cl)cc(Cl)c2cccnc12	JMJD2A Tudor 28µM, Six1-Eya2 blk -90, G9a block 40µM, CtBP-E1A inh -90 (no result: BAZ2B inh)
Cc1cc(NC(=O)CS(=O)(=O)c2cn(Cc3cccc(F)c3)c3ccccc23)no1	G9a block 14µM
O=C(OCC#CCSc1nnc(-c2ccc3ccccc3c2)o1)c1cccs1	none (no result: BAZ2B inh, Six1-Eya2 blk, G9a block, CtBP-E1A inh, HP1b chromo inh)
COCC(C)n1c(C)cc(C(=O)CSc2nc(C)c(C)c(C)n2)c1C (centres undefined)	BAZ2B inh inconclusive
COC(=O)c1sc(NC(=O)C(C)C)c(C(=O)OC)c1C	BAZ2B inh inconclusive
CCOc1ccc(Br)cc1S(=O)(=O)Nc1ccc(N2CCOCC2)cc1	BAZ2B inh inconclusive, G9a block 11.2µM
N#Cc1c(NC(=O)c2cc3nc(-c4ccc(Br)cc4)cc(C(F)(F)F)n3n2)sc2c1CCCC2	G9a block 10µM (no result: Six1-Eya2 blk, CtBP-E1A inh)
Cc1cc(-c2ccc(N=Nc3c(S(=O)(=O)O)cc4cc(S(=O)(=O)O)cc(N)c4c3O)c(C)c2)ccc1N=Nc1c(S(=O)(=O)O)cc2cc(S(=O)(=O)O)cc(N)c2c1O	BAZ2B inh 1.4µM, G9a block inconclusive (no result: JMJD2A Tudor, Six1-Eya2 blk, CtBP-E1A inh, HP1b chromo inh)
O=Cc1ccc(-c2cc(Cl)ccc2Cl)[nH]1	BAZ2B inh inconclusive, G9a block inconclusive
COc1ccccc1NC(=O)c1nc(S(=O)(=O)Cc2ccccc2)ncc1Cl	G9a block 18µM
Cc1ccccc1OCC(=O)Nc1ccc(N2CCOCC2)cc1N1CCOCC1	G9a block 10µM
CCCCN(CCCC)C(=S)N/N=C/c1c(C)[nH]n(-c2ccccc2)c1=O	JMJD2A Tudor 79µM, BAZ2B inh 10µM, G9a block inconclusive
COc1ccc(NC(=O)C(CCCCNC(=O)OC(C)(C)C)NC(=O)OCc2ccccc2)cc1 (centres undefined)	JMJD2A Tudor inconclusive, BAZ2B inh inconclusive, G9a block 3.5µM
O=C(COC(=O)c1cc2ccccc2oc1=O)c1cccc([N+](=O)[O-])c1	none
